Test [1] is described as follows: NCI Yeast Anticancer Drug Screen. Data for the rad50 strain (AID 155).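 Note: 0% = growth of vehicle-only cultures of the same strain.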 The following applies: S. cerevisiae rad50 strain growth inhibition, hits give high values. The method, boiled down:
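Cells are treated with compound, grown, and their growth is then scored against vehicle-only cultures of the same repair-deficient yeast strain.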

Test [2] can be described thus: NCI Yeast Anticancer Drug Screen. Data for the mec2-1 strain (AID 157). As to conditions: S. cerevisiae mec2-1 strain, hits give high values. In short, it runs like this:
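Compounds were applied to mec2-1 yeast cells. Their growth was then compared with that of vehicle-treated cultures to give growth inhibition.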

A short description of test [3]: NCI Yeast Anticancer Drug Screen. Data for the sgs1 mgt1 strain (AID 161).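 Note: 0% = growth of cultures given vehicle only.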 As to conditions: S. cerevisiae sgs1 mgt1 strain, hits give high values. In short, it runs like this:
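Growth of a repair-deficient yeast mutant was monitored after compound treatment and expressed as inhibition relative to vehicle-treated cultures.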

Test [4] in a line: NCI Yeast Anticancer Drug Screen. Data for the cln2 rad14 strain (AID 165).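 Note: 0% = growth equal to vehicle treated cultures.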 The following applies: S. cerevisiae cln2 rad14 strain, hits give high values. In short, it runs like this:
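Strain: cln2 rad14 yeast, altered in cell cycle control and DNA damage repair. Read-out: growth inhibition vs vehicle.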

Test [5] is described as follows: NCI Yeast Anticancer Drug Screen. Data for the bub3 strain (AID 167). As to conditions: S. cerevisiae bub3 mutant strain, hits give high values. In short, it runs like this:
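Part of a panel of yeast mutants defective in DNA damage repair or cell cycle regulation. Each strain is grown with compound, and inhibition is calculated relative to solvent-treated cultures.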

The nature of test [6]: NCI Yeast Anticancer Drug Screen. Data for the mlh1 rad18 strain (AID 175). The following applies: S. cerevisiae mlh1 rad18 strain growth inhibition, hits give high values. The method, boiled down:
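A repair-deficient yeast strain is exposed to test compound, and growth is scored relative to vehicle-treated controls.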

Setting [7] is: at 5.0 µM (retest, dose inferred, filed as 0.5).
Where [8] appears, read: at 50.0 µM (retest, dose inferred, filed as 5.0).

The values that follow come from PubChem BioAssay (NCI).

This is part of a sample that, as a whole, favours compounds with a hit. Of some 79,000 tested, about 15% had one in any assay. A number with no mark means an inactive call. Activity calls are given as the source filed them. Cut-off read from the data, not from the text of the source: active = growth inhibition above about 70%; inactive = the rest.

Regarding `C1=NC2c3ccccc3Cc3cccc1c32` (configuration not stated), the growth inhibition in test [1] (setting [7]) was -20%; in test [1] (setting [8]) it was 94% (active); in test [1] (at 50.0 µM), 95.4% (active); in test [2] (setting [7]), -3%; in test [2] (setting [8]) it was 97% (active); in test [2] (at 50.0 µM) it was 95.8% (active). Besides, the growth inhibition in test [3] (setting [7]) was 7%; in test [3] (setting [8]) it was 97% (active); in test [3] (at 50.0 µM), 95.3% (active); in test [4] (setting [7]), -28%; in test [4] (setting [8]), 96% (active); in test [4] (at 50.0 µM), 93.6% (active). Besides, the growth inhibition in test [5] (setting [7]) was 2%; in test [5] (setting [8]), 97% (active); in test [5] (at 50.0 µM), 93.3% (active); in test [6] (setting [7]), -13%; in test [6] (setting [8]), 97% (active); in test [6] (at 50.0 µM) it was 94.3% (active).
Turning to `CC[C@]1(O)C[C@H]2[C@@H]3CCc4cc(OC)ccc4[C@H]3CC[C@]2(C)[C@H]1O`, the growth inhibition in test [1] (setting [7]) was -3%; in test [1] (setting [8]) it was 98% (active); in test [1] (at 50.0 µM) it was 46%; in test [2] (setting [7]), -6%; in test [2] (setting [8]), 98% (active); in test [2] (at 50.0 µM), 48.5%. The growth inhibition in test [3] (setting [7]) was -4%; in test [3] (setting [8]), 98% (active); in test [3] (at 50.0 µM), 49.9%; in test [4] (setting [7]), -6%; in test [4] (setting [8]) it was 87% (active); in test [4] (at 50.0 µM), 68.9%. Also, the growth inhibition in test [5] (setting [7]) was 2%; in test [5] (setting [8]), 97% (active); in test [5] (at 50.0 µM) it was 49.8%; in test [6] (setting [7]), -4%; in test [6] (setting [8]), 99% (active); in test [6] (at 50.0 µM) it was 46.4%.
Regarding `COc1ccc2c(c1)CCCN2CCCCCCCCCN1CCCCC1`, the growth inhibition was 31% in test [1] (setting [7]); 36% in test [1] (setting [8]); 62% in test [1] (at 50.0 µM); 27% in test [2] (setting [7]); 53% in test [2] (setting [8]); 57.9% in test [2] (at 50.0 µM). In addition, the growth inhibition in test [3] (setting [7]) was 45%; in test [3] (setting [8]), 81% (active); in test [3] (at 50.0 µM) it was 82.8% (active); in test [4] (setting [7]), 35%; in test [4] (setting [8]) it was 44%; in test [4] (at 50.0 µM), 42.4%. In addition, the growth inhibition was 45% in test [5] (setting [7]); 76% (active) in test [5] (setting [8]); 79.6% (active) in test [5] (at 50.0 µM); 47% in test [6] (setting [7]); 63% in test [6] (setting [8]); 69% in test [6] (at 50.0 µM).
In the case of `CC(=O)Nc1[c-]cccc1.CC(=O)Nc1[c-]cccc1.CC(=O)O.CC(=O)O.[Pd].[Pd]`, the growth inhibition in test [1] (setting [7]) is 2%; in test [1] (setting [8]) it was 31%; in test [1] (at 50.0 µM), 79.8% (active); in test [2] (setting [7]), -1%; in test [2] (setting [8]), 51%; in test [2] (at 50.0 µM), 87.2% (active). The growth inhibition in test [3] (setting [7]) was 17%; in test [3] (setting [8]) it was 89% (active); in test [3] (at 50.0 µM), 92.5% (active); in test [4] (setting [7]), -7%; in test [4] (setting [8]), 25%; in test [4] (at 50.0 µM), 45.1%. The growth inhibition in test [5] (setting [7]) was -4%; in test [5] (setting [8]), 31%; in test [5] (at 50.0 µM), 58.7%; in test [6] (setting [7]), -1%; in test [6] (setting [8]), 55%; in test [6] (at 50.0 µM), 95.8% (active).
For the compound `O=C1C=CC(=Nc2cccc3c2-c2ccccc2C3)O1`, the growth inhibition in test [1] (setting [7]) was 98% (active); in test [1] (setting [8]), 99% (active); in test [1] (at 50.0 µM) it was 99.6% (active); in test [2] (setting [7]), 99% (active); in test [2] (setting [8]), 99% (active); in test [2] (at 50.0 µM) it was 99.6% (active). Besides, the growth inhibition in test [3] (setting [7]) is 99% (active); in test [3] (setting [8]) it was 99% (active); in test [3] (at 50.0 µM), 99.7% (active); in test [4] (setting [7]) it was 88% (active); in test [4] (setting [8]) it was 99% (active); in test [4] (at 50.0 µM), 99.4% (active). The growth inhibition in test [5] (setting [7]) is 99% (active); in test [5] (setting [8]) it was 99% (active); in test [5] (at 50.0 µM) it was 99.7% (active); in test [6] (setting [7]) it was 99% (active); in test [6] (setting [8]), 99% (active); in test [6] (at 50.0 µM), 85.6% (active).
For the compound `COc1ccc(C(=O)Cc2ccc(Cl)cc2)cc1OC`, the growth inhibition in test [1] (setting [7]) is -12%; in test [1] (setting [8]) it was -1%; in test [1] (at 50.0 µM), 6.3%; in test [2] (setting [7]), -7%; in test [2] (setting [8]), -13%; in test [2] (at 50.0 µM) it was 2.65%. For the same compound, the growth inhibition in test [3] (setting [7]) was -14%; in test [3] (setting [8]), -17%; in test [3] (at 50.0 µM), 10.5%; in test [4] (setting [7]), 9%; in test [4] (setting [8]), -3%; in test [4] (at 50.0 µM), -4.45%. In addition, the growth inhibition in test [5] (setting [7]) is -1%; in test [5] (setting [8]), -1%; in test [5] (at 50.0 µM), 3.55%; in test [6] (setting [7]) it was -17%; in test [6] (setting [8]), -22%; in test [6] (at 50.0 µM) it was 16.6%.
In the case of `C=Cc1ccccc1C1(O)C=CC(OC)(OC)C=C1`, the growth inhibition in test [1] (setting [7]) was 17%; in test [1] (setting [8]), 25%; in test [1] (at 50.0 µM) it was 44%; in test [2] (setting [7]), 11%; in test [2] (setting [8]), 16%; in test [2] (at 50.0 µM) it was 7.1%. The growth inhibition in test [3] (setting [7]) was 12%; in test [3] (setting [8]) it was 14%; in test [3] (at 50.0 µM) it was 34.5%; in test [4] (setting [7]) it was 17%; in test [4] (setting [8]) it was 31%; in test [4] (at 50.0 µM) it was -2.15%. The growth inhibition is 8% in test [5] (setting [7]); 9% in test [5] (setting [8]); 44.2% in test [5] (at 50.0 µM); 21% in test [6] (setting [7]); 32% in test [6] (setting [8]); 15.2% in test [6] (at 50.0 µM).
`CCCOC1=C(Cl)C(=O)c2cccc([N+](=O)[O-])c2C1=O`: the growth inhibition in test [1] (setting [7]) was 94% (active); in test [1] (setting [8]) it was 98% (active); in test [1] (at 50.0 µM), 99.5% (active); in test [2] (setting [7]) it was 97% (active); in test [2] (setting [8]), 99% (active); in test [2] (at 50.0 µM), 99.5% (active). The growth inhibition was 81% (active) in test [3] (setting [7]); 99% (active) in test [3] (setting [8]); 99.4% (active) in test [3] (at 50.0 µM); 20% in test [4] (setting [7]); 99% (active) in test [4] (setting [8]); 99% (active) in test [4] (at 50.0 µM). Also, the growth inhibition in test [5] (setting [7]) was 97% (active); in test [5] (setting [8]), 99% (active); in test [5] (at 50.0 µM), 99.5% (active); in test [6] (setting [7]), 93% (active); in test [6] (setting [8]), 98% (active); in test [6] (at 50.0 µM), 99.1% (active).
In the case of `C=CC[P+](CC[P+](CC=C)(c1ccccc1)c1ccccc1)(c1ccccc1)c1ccccc1`, the growth inhibition in test [1] (setting [7]) is -2%; in test [1] (setting [8]), -3%; in test [1] (at 50.0 µM), 2.6%; in test [2] (setting [7]), -1%; in test [2] (setting [8]), -4%; in test [2] (at 50.0 µM), -0.25%. For the same compound, the growth inhibition in test [3] (setting [7]) is -2%; in test [3] (setting [8]), 1%; in test [3] (at 50.0 µM) it was 16.6%; in test [4] (setting [7]), -5%; in test [4] (setting [8]), -10%; in test [4] (at 50.0 µM) it was -31.6%. The growth inhibition in test [5] (setting [7]) is -3%; in test [5] (setting [8]) it was -3%; in test [5] (at 50.0 µM), 6.8%; in test [6] (setting [7]), 1%; in test [6] (setting [8]) it was -1%; in test [6] (at 50.0 µM), 52.2%.
